Screens as filed in PubChem.
D2 antag: antagonizes the human D2 dopamine receptor | P14416 | HEK293 TREx D2 cells, calcium flux, dopamine EC80 | inhibition, % at 10 µM | 340,000 tested, 2% active | AID 485344; in the data active = inhibition above about 30%; inactive = below that, where a call was filed
Target sequence (P14416 whole entry, looked up): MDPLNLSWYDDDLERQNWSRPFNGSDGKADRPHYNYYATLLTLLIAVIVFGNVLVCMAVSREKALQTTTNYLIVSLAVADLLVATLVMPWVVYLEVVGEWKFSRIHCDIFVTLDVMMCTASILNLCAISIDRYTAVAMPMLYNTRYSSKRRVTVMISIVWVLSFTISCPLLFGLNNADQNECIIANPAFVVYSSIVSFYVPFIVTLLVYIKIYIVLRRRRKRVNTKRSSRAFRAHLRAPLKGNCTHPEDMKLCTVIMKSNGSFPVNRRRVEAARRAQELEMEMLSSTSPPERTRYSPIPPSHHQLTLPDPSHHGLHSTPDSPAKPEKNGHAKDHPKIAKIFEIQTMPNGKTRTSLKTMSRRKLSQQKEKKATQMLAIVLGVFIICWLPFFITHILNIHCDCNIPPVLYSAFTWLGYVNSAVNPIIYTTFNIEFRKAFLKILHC
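Compounds are added to dye-loaded, induced HEK293 T-REx cells coupled to calcium release via D2; after a 3 min kinetic read an EC80 dopamine stimulus is given and fluorescence is recorded for 3 more min.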
D2 PAM-1: potentiates the human D2 dopamine receptor allosterically. P14416. DiscoveRx D2 beta-arrestin cells, luminescence, 90 min; 100% = 57 uM dopamine signal. potentiation, % (no concentration beside the values). 360,000 tested, 0.23% active; in the data active = potentiation above about 50%; inconclusive = mostly about 30% to 49%
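PathHunter D2 cells, attached overnight at 37 deg C, received compound in DMSO plus dopamine at EC20 (50 nM final) for 90 min at 37 deg C. Beta-arrestin recruitment was read as luminescence after 1 h with detection reagent at ambient temperature.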
D2 ag-1: agonists of human D2 dopamine receptor; HEK293 T-REx D2 cells, calcium flux agonist mode; 340,000 tested, 0.53% active; P14416; activation, % at 2 µM;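 active = activation over 3 SD above normal in the single-dose calcium agonist read, cut at about 30% in these data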
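Calcium-flux readout, 1 cycle/sec over 180 s following compound pin transfer, in inducible HEK293 Trex D2 cells (force-coupled); dopamine controls included. Positive calcium responses during this window marked compounds as potential agonists.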
D2 ag-2: agonists of human D2 dopamine receptor (beta-arrestin) | AID 624465 | P14416 | DiscoveRx PathHunter D2 beta-arrestin, luminescence, 90 min; 100% = 57 uM dopamine signal | 360,000 tested, 0.084% active | activation, % (no concentration beside the values); in the data active = activation above about 40%; inconclusive = between about 15% and that limit
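Agonist mode: compounds alone added to overnight-plated D2 PathHunter cells for 90 min at 37 C, with 57 uM final dopamine (EC100) defining full response. Beta-arrestin recruitment detected by chemiluminescent reagent, read after 1 h at ambient temperature.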
D2 PAM-2: positive allosteric modulators of human D2 dopamine receptor. potentiation, % at 10 µM. P14416. HEK293 T-REx D2, calcium flux, EC20 dopamine potentiation. 340,000 tested, 0.34% active. AID 485347;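 active = potentiation over 3 SD above the plate norm, cut at about 30% in these data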
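Cells plated with tetracycline inducer and held overnight at 30 C; calcium dye loaded 30–90 min at room temperature; baseline taken, compound added and read 180 s; EC20 dopamine then added and read 180 s.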
Of the large screens only hits and unclear results are named; the others gave an inactive call; ! = not confirmed by another sample. This is a sample that favours compounds with a hit; in the whole collection about 2.4% have one here.

C/C(=N\NC(=O)c1ccccn1)c1ccc(C(=O)O)s1	D2 antag 59 (no result: D2 PAM-1, D2 ag-2)
COc1ccc(NC(=O)c2ccc(-c3ccccc3C(F)(F)F)o2)cc1	D2 antag 49
CCCNC(=O)C1=C(C)C(=O)OC12CCC(C)CC2 (centres undefined)	none
COc1ccccc1N1CCN(CC(O)COCc2cccs2)CC1 (centres undefined)	D2 antag 81
CCN1CCN(C(=O)C2c3cc(OC)c(OC)cc3C(=O)N(C)C2c2ccc(SC)cc2)CC1 (centres undefined)	D2 PAM-2 46.4
CN(C)S(=O)(=O)c1ccc(NC(=O)N2CCN(c3ccccc3)CC2)cc1	none
CCOC(=O)C1(CCOc2ccccc2)CCN(Cc2ccc(COC)o2)CC1	none
Cc1ccc(C(=O)NC2CCCCC2)cc1	D2 antag 61.5
CCOC(=O)C1CCCN(C(=O)c2cc(-c3ccncc3)nc3ccccc23)C1 (centres undefined)	none
O=C(NCCc1ccccc1)c1ccc(CS(=O)(=O)c2ccc(Cl)cc2)o1	D2 antag 31
Cc1cccc(CNC(=O)C2CCC(=O)N(C3CC3)C2)c1 (centres undefined)	D2 PAM-2 52
Cc1cc(OC(C)C(=O)Nc2c(C(=O)c3ccc(F)cc3)oc3ccccc23)ccc1Cl (centres undefined)	none (no result: D2 antag, D2 PAM-1, D2 ag-2)
Cc1ccc(S(=O)(=O)Nc2ccc(S(=O)(=O)Nc3nccs3)cc2)cc1C	none (no result: D2 antag, D2 ag-1, D2 PAM-2)
Cc1c(Cl)cccc1NC(=O)CC1SCCNC1=O (centres undefined)	none
CC1CN(CCCSc2ccc(Cl)cc2)CC(C)O1 (centres undefined)	none
O=c1c2nnn(-c3cccc(F)c3)c2ncn1Cc1ccccn1	D2 antag 34
COc1ccc(C2=Nn3c(nnc3-c3ccccc3)SC2)cc1OC	none
CCCn1c2ccccc2c2cnn(CC(=O)NC3CCCC(C)C3C)c(=O)c21 (centres undefined)	D2 antag 35
COc1ccccc1N1CCN(C2CCCN(S(=O)(=O)c3cccc(Cl)c3)C2)CC1 (centres undefined)	D2 antag 53.3
COCCn1c(CCC(=O)Nc2ccc(OC)c(OC)c2)nc2cccnc21	none (no result: D2 antag, D2 PAM-1, D2 ag-2)
Brc1ccc(Oc2ncc(CN3CCN(c4ccccc4)CC3)s2)cc1	D2 ag-2 44.7
Cc1cccnc1NC1CCCCC1	none
CCOc1ccccc1C(=O)NC1CCN(Cc2ccccc2)CC1	D2 antag 89
CCCCN(C)C(=O)Cn1c(SCC(=O)Nc2ccc(C)c(C)c2)nc2ccccc21	none (no result: D2 antag, D2 PAM-1, D2 ag-2)
Cc1ccc(S(=O)(=O)N(C)C)cc1NC(=S)NC12CC3CC(CC(C3)C1)C2	D2 antag 77.8
CCC(C)NC(=O)C1CCN(C(=O)c2ccccc2)CC1 (centres undefined)	none
COc1ccc(CN([C@H](CO)CC(C)C)S(=O)(=O)N(Cc2ccccc2)[C@H](CO)CC(C)C)cc1	none (no result: D2 antag, D2 ag-1, D2 PAM-2)
COc1ccccc1NC(=O)C(C)OC(=O)CCNS(=O)(=O)c1ccc(C)c(C)c1 (centres undefined)	D2 antag 40.0
COc1ccc(-c2nc3ccccc3o2)cc1NC(=O)c1ccc(N2CCC(C)CC2)c([N+](=O)[O-])c1	none (no result: D2 antag, D2 PAM-1, D2 ag-2)
O=C(CCN1CCCCC1)Nc1cccc(Cl)c1	D2 antag 57
Cn1c(CN2CCCC2)nc2cc(NS(=O)(=O)c3ccc(Cl)cc3)ccc21	D2 antag 69
COc1ccc(CNC(=O)C(C)OC(=O)c2cccs2)cc1 (centres undefined)	D2 PAM-2 33
COCCCNC(=O)c1sc2nc(C)c(C(=O)Nc3ccc(C)cc3C)c(-c3ccccc3Cl)c2c1N	none (no result: D2 antag, D2 PAM-1, D2 ag-2)
C=CCN(c1ccccc1)S(=O)(=O)c1cccc(C(=O)NC2CCN(Cc3ccccc3)CC2)c1	D2 antag 66
Cc1cc(C)c2c(c1)[C@@H]1C=CC[C@@H]1[C@H](c1ccc(S(=O)(=O)N3CCOCC3)cc1)N2	D2 antag 35
O=C(Cn1c(=O)oc2cc(S(=O)(=O)N3CCCCCC3)ccc21)Nc1cccc(C(F)(F)F)c1	none (no result: D2 antag, D2 PAM-1, D2 ag-2)
COc1ccccc1/C=C/CN1CCC(n2nccc2NC(=O)CCc2ccccc2)CC1	D2 antag 35.3
CC(=O)Nc1ccc(/C=C2\Sc3ccccc3C2=O)cc1	D2 PAM-1 56, D2 ag-2 inconclusive
CC1=C(C(=O)Nc2cccnc2)C(c2cccc(Br)c2)n2nc(SCc3ccccc3)nc2N1 (centres undefined)	none (no result: D2 antag, D2 PAM-1, D2 ag-2)
Cc1ccc(C)c(NC(=O)COC(=O)c2cccc3c2C(=O)c2ccccc2C3=O)c1	D2 PAM-1 54, D2 ag-2 inconclusive
O=C(Nc1cccnc1N1CCOCC1)c1cc2ccccc2oc1=O	none
Cn1c(=O)c([N+](=O)[O-])c(NCCc2ccccc2)c2ccccc21	D2 antag 38
Cc1ccc(S(=O)(=O)/N=C2/C=C(C3C(=O)CC(C)(C)CC3=O)C(=O)c3ccccc32)cc1	D2 PAM-1 110.1
CC(=C/c1ccc(C(C)C)cc1)/C=N/NC(=O)c1ccncc1	D2 antag 36
COCCNc1nc(NCc2ccccc2)c2cnn(C)c2n1	none (no result: D2 antag, D2 ag-1, D2 PAM-2)
COc1ccc2ccccc2c1-c1sc(Nc2ccccc2)n[n+]1-c1ccc(F)cc1	D2 antag 32
O=C(CCN1C(=O)C2C3C=CC(C3)C2C1=O)N1CC(=O)N(CCc2ccccc2)C(=O)C1 (centres undefined)	D2 antag 31
O=C(NCc1ccccc1)c1cnc(N2CCCCC2)c2ccccc12	none (no result: D2 antag, D2 PAM-1, D2 ag-2)
Cc1cccc(C)c1NC(=O)C(c1cccs1)N(Cc1ccco1)C(=O)Cn1nnc2ccccc21 (centres undefined)	D2 PAM-2 35
Cc1cc(O)c(C(C)C)cc1NC(=O)Nc1ccc([N+](=O)[O-])cc1	none (no result: D2 antag, D2 ag-1, D2 PAM-2)
CN(CC(=O)Nc1ccccc1C(F)(F)F)C(=O)c1ccccc1Sc1ccccc1C#N	none
Cc1ccc(CNC(=O)Nc2ccc3c(c2)N(C)C(=O)CS3)cc1	none
Cc1ccc(C(=O)NN2C(=O)c3ccc(S(=O)(=O)c4ccc(C(=O)O)cc4)cc3C2=O)cc1	D2 antag 63
COc1cc(N)c(Cl)cc1C(=O)OCC(=O)NCc1cccs1	none (no result: D2 antag, D2 ag-1, D2 PAM-2)
Cc1ccc(OCC(O)CN2CCN(CC(O)COc3ccc(C)cc3)CC2)cc1 (centres undefined)	none
CCn1cc(C(=O)NCCc2ccc(OC)c(OC)c2)c(=O)c2cc(S(=O)(=O)N3CCOCC3)ccc21	none
CN1Cc2cccc3c2C(Cc2ccccc2S3)C1 (centres undefined)	D2 antag 48
COc1ccccc1N1CCN(c2ccc(=O)n(CC(=O)Nc3cc(F)ccc3C)n2)CC1	none (no result: D2 antag, D2 PAM-1, D2 ag-2)
CC(=O)N1CCc2c(sc3c2c(=O)n(CCc2ccccc2)c(=O)n3Cc2ccc(F)cc2)C1	none (no result: D2 antag, D2 PAM-1, D2 ag-2)
COc1ccc(N2CCN(c3oc(/C=C/c4ccc(F)cc4)nc3C#N)CC2)cc1	none (no result: D2 antag, D2 PAM-1, D2 ag-2)
O=C(Nc1ccc(F)cc1)N1CCn2c(nc3ccccc32)C1	D2 antag 33
O=C(CC1SC(=O)N(c2ccccc2)C1=O)Nc1ccc(Br)cc1 (centres undefined)	none
CN(C(=O)N1CCN(c2ccccn2)CC1)c1ccccc1	D2 antag 39
CCn1c(SCC(=O)N2c3ccccc3Sc3ccccc32)nnc1-c1ccco1	D2 PAM-2 40
